# Data: the supplement of paper PMC4466140
# B1: unnamed (peptide)
# chain: DTIDNVKSKIQDKEG
# B2: unnamed (peptide)
# chain: QDKEGIPPDQQRLIF
# Target: SpBzz1-D2
# Experiment: SPOT peptide array binding signal intensity (averaged, normalized) (arbitrary units (background-subtracted, floor 0; scale differs between SH3 domains)); higher = stronger binding of the SH3 domain to the peptide
# Outline: (§1)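 GST-SH3 fusions from four yeast species, purified on glutathione Sepharose, were incubated at 10 μg/ml overnight at 4°C on membranes of synthetic 15-mer peptides in which cysteines were replaced with serines. Binding signal is the normalized, background-subtracted spot intensity averaged over replicates, in domain-specific arbitrary units.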
row,Binder,SPOT peptide array binding signal intensity
1,B1,≤ 0
2,B2,≤ 0

# Target: SpCyk3
# Experiment: as above
# Outline: as §1
row,Binder,SPOT peptide array binding signal intensity
1,B1,≤ 0
2,B2,≤ 0

# Target: SpHof1
# Experiment: as above
# Outline: as §1
row,Binder,SPOT peptide array binding signal intensity
1,B1,≤ 0
2,B2,≤ 0

# Target: SpHof1-2
# Experiment: as above
# Outline: as §1
row,Binder,SPOT peptide array binding signal intensity
1,B1,≤ 0
2,B2,0.5

# Target: SpHof1-3
# Experiment: as above
# Outline: as §1
row,Binder,SPOT peptide array binding signal intensity
1,B1,7.75
2,B2,20

# Target: SpHse1
# Experiment: as above
# Outline: as §1
row,Binder,SPOT peptide array binding signal intensity
1,B1,≤ 0
2,B2,≤ 0

# Target: SpLsb1
# Experiment: as above
# Outline: as §1
row,Binder,SPOT peptide array binding signal intensity
1,B1,≤ 0
2,B2,≤ 0

# Target: SpLsb4
# Experiment: as above
# Outline: as §1
row,Binder,SPOT peptide array binding signal intensity
1,B1,≤ 0
2,B2,≤ 0

# Target: SpMyo1
# Experiment: as above
# Outline: as §1
row,Binder,SPOT peptide array binding signal intensity
1,B1,≤ 0
2,B2,≤ 0

# Target: SpNbp2
# Experiment: as above
# Outline: as §1
row,Binder,SPOT peptide array binding signal intensity
1,B1,≤ 0
2,B2,≤ 0

# Target: SpPex13
# Experiment: as above
# Outline: as §1
row,Binder,SPOT peptide array binding signal intensity
1,B1,≤ 0
2,B2,≤ 0

# Target: SpRvs167
# Experiment: as above
# Outline: as §1
row,Binder,SPOT peptide array binding signal intensity
1,B1,≤ 0
2,B2,≤ 0

# Target: SpSla1-D1-D2
# Experiment: as above
# Outline: as §1
row,Binder,SPOT peptide array binding signal intensity
1,B1,≤ 0
2,B2,≤ 0

# Target: SpSla1-D3
# Experiment: as above
# Outline: as §1
row,Binder,SPOT peptide array binding signal intensity
1,B1,≤ 0
2,B2,≤ 0

# Target: AgAbp1
# Experiment: as above
# Outline: as §1
row,Binder,SPOT peptide array binding signal intensity
1,B2,≤ 0

# Target: AgBbc1
# Experiment: as above
# Outline: as §1
row,Binder,SPOT peptide array binding signal intensity
1,B2,≤ 0

# Target: AgBem1-D1
# Experiment: as above
# Outline: as §1
row,Binder,SPOT peptide array binding signal intensity
1,B2,≤ 0

# Target: AgBzz1-D1
# Experiment: as above
# Outline: as §1
row,Binder,SPOT peptide array binding signal intensity
1,B2,≤ 0

# Target: AgBzz1-D2
# Experiment: as above
# Outline: as §1
row,Binder,SPOT peptide array binding signal intensity
1,B2,≤ 0

# Target: AgCyk3
# Experiment: as above
# Outline: as §1
row,Binder,SPOT peptide array binding signal intensity
1,B2,≤ 0

# Target: AgFus1
# Experiment: as above
# Outline: as §1
row,Binder,SPOT peptide array binding signal intensity
1,B2,≤ 0

# Target: AgHof1
# Experiment: as above
# Outline: as §1
row,Binder,SPOT peptide array binding signal intensity
1,B2,≤ 0

# Target: AgHse1
# Experiment: as above
# Outline: as §1
row,Binder,SPOT peptide array binding signal intensity
1,B2,≤ 0

# Target: AgLsb1
# Experiment: as above
# Outline: as §1
row,Binder,SPOT peptide array binding signal intensity
1,B2,≤ 0

# Target: AgLsb4
# Experiment: as above
# Outline: as §1
row,Binder,SPOT peptide array binding signal intensity
1,B2,≤ 0

# Target: AgMyo5
# Experiment: as above
# Outline: as §1
row,Binder,SPOT peptide array binding signal intensity
1,B2,0.75

# Target: AgNbp2
# Experiment: as above
# Outline: as §1
row,Binder,SPOT peptide array binding signal intensity
1,B2,≤ 0

# Target: AgRvs167
# Experiment: as above
# Outline: as §1
row,Binder,SPOT peptide array binding signal intensity
1,B2,0.333

# Target: AgSho1
# Experiment: as above
# Outline: as §1
row,Binder,SPOT peptide array binding signal intensity
1,B2,≤ 0

# Target: AgSla1-D1-D2
# Experiment: as above
# Outline: as §1
row,Binder,SPOT peptide array binding signal intensity
1,B2,≤ 0

# Target: AgSla1-D3
# Experiment: as above
# Outline: as §1
row,Binder,SPOT peptide array binding signal intensity
1,B2,≤ 0

# Target: CaAbp1-D1
# Experiment: as above
# Outline: as §1
row,Binder,SPOT peptide array binding signal intensity
1,B2,≤ 0

# Target: CaAbp1-D2
# Experiment: as above
# Outline: as §1
row,Binder,SPOT peptide array binding signal intensity
1,B2,≤ 0

# Target: CaBbc1
# Experiment: as above
# Outline: as §1
row,Binder,SPOT peptide array binding signal intensity
1,B2,≤ 0

# Target: CaBem1-D1
# Experiment: as above
# Outline: as §1
row,Binder,SPOT peptide array binding signal intensity
1,B2,≤ 0

# Target: CaBzz1-D1
# Experiment: as above
# Outline: as §1
row,Binder,SPOT peptide array binding signal intensity
1,B2,≤ 0

# Target: CaBzz1-D2
# Experiment: as above
# Outline: as §1
row,Binder,SPOT peptide array binding signal intensity
1,B2,≤ 0

# Target: CaCyk3
# Experiment: as above
# Outline: as §1
row,Binder,SPOT peptide array binding signal intensity
1,B2,≤ 0

# Target: CaFus1
# Experiment: as above
# Outline: as §1
row,Binder,SPOT peptide array binding signal intensity
1,B2,≤ 0

# Target: CaHof1
# Experiment: as above
# Outline: as §1
row,Binder,SPOT peptide array binding signal intensity
1,B2,≤ 0

# Target: CaHse1
# Experiment: as above
# Outline: as §1
row,Binder,SPOT peptide array binding signal intensity
1,B2,≤ 0

# Target: CaLsb1
# Experiment: as above
# Outline: as §1
row,Binder,SPOT peptide array binding signal intensity
1,B2,≤ 0

# Target: CaLsb4
# Experiment: as above
# Outline: as §1
row,Binder,SPOT peptide array binding signal intensity
1,B2,≤ 0

# Target: CaMyo5
# Experiment: as above
# Outline: as §1
row,Binder,SPOT peptide array binding signal intensity
1,B2,10.8

# Target: CaNbp2
# Experiment: as above
# Outline: as §1
row,Binder,SPOT peptide array binding signal intensity
1,B2,≤ 0

# Target: CaRvs167
# Experiment: as above
# Outline: as §1
row,Binder,SPOT peptide array binding signal intensity
1,B2,≤ 0

# Target: CaRvs167-3
# Experiment: as above
# Outline: as §1
row,Binder,SPOT peptide array binding signal intensity
1,B2,3

# Target: CaSho1
# Experiment: as above
# Outline: as §1
row,Binder,SPOT peptide array binding signal intensity
1,B2,≤ 0

# Target: CaSla1-D1-D2
# Experiment: as above
# Outline: as §1
row,Binder,SPOT peptide array binding signal intensity
1,B2,≤ 0

# Target: CaSla1-D3
# Experiment: as above
# Outline: as §1
row,Binder,SPOT peptide array binding signal intensity
1,B2,≤ 0

# Target: ScAbp1
# Experiment: as above
# Outline: as §1
row,Binder,SPOT peptide array binding signal intensity
1,B2,8

# Target: ScBbc1
# Experiment: as above
# Outline: as §1
row,Binder,SPOT peptide array binding signal intensity
1,B2,≤ 0

# Target: ScBem1-D1
# Experiment: as above
# Outline: as §1
row,Binder,SPOT peptide array binding signal intensity
1,B2,≤ 0

# Target: ScBzz1-D1
# Experiment: as above
# Outline: as §1
row,Binder,SPOT peptide array binding signal intensity
1,B2,18

# Target: ScBzz1-D2
# Experiment: as above
# Outline: as §1
row,Binder,SPOT peptide array binding signal intensity
1,B2,26

# Target: ScCyk3
# Experiment: as above
# Outline: as §1
row,Binder,SPOT peptide array binding signal intensity
1,B2,≤ 0

# Target: ScFus1
# Experiment: as above
# Outline: as §1
row,Binder,SPOT peptide array binding signal intensity
1,B2,≤ 0

# Target: ScHof1
# Experiment: as above
# Outline: as §1
row,Binder,SPOT peptide array binding signal intensity
1,B2,≤ 0

# Target: ScHse1
# Experiment: as above
# Outline: as §1
row,Binder,SPOT peptide array binding signal intensity
1,B2,≤ 0

# Target: ScLsb1
# Experiment: as above
# Outline: as §1
row,Binder,SPOT peptide array binding signal intensity
1,B2,≤ 0

# Target: ScLsb2
# Experiment: as above
# Outline: as §1
row,Binder,SPOT peptide array binding signal intensity
1,B2,≤ 0

# Target: ScLsb3
# Experiment: as above
# Outline: as §1
row,Binder,SPOT peptide array binding signal intensity
1,B2,≤ 0

# Target: ScLsb4
# Experiment: as above
# Outline: as §1
row,Binder,SPOT peptide array binding signal intensity
1,B2,≤ 0

# Target: ScMyo3
# Experiment: as above
# Outline: as §1
row,Binder,SPOT peptide array binding signal intensity
1,B2,≤ 0

# Target: ScMyo5
# Experiment: as above
# Outline: as §1
row,Binder,SPOT peptide array binding signal intensity
1,B2,7

# Target: ScNbp2
# Experiment: as above
# Outline: as §1
row,Binder,SPOT peptide array binding signal intensity
1,B2,≤ 0

# Target: ScPex13
# Experiment: as above
# Outline: as §1
row,Binder,SPOT peptide array binding signal intensity
1,B2,≤ 0

# Target: ScRvs167
# Experiment: as above
# Outline: as §1
row,Binder,SPOT peptide array binding signal intensity
1,B2,1

# Target: ScSho1
# Experiment: as above
# Outline: as §1
row,Binder,SPOT peptide array binding signal intensity
1,B2,≤ 0

# Target: ScSla1-D1-D2
# Experiment: as above
# Outline: as §1
row,Binder,SPOT peptide array binding signal intensity
1,B2,≤ 0

# Target: ScSla1-D3
# Experiment: as above
# Outline: as §1
row,Binder,SPOT peptide array binding signal intensity
1,B2,≤ 0

# Target: SpAbp1-D1
# Experiment: as above
# Outline: as §1
row,Binder,SPOT peptide array binding signal intensity
1,B2,≤ 0

# Target: SpBbc1
# Experiment: as above
# Outline: as §1
row,Binder,SPOT peptide array binding signal intensity
1,B2,≤ 0

# Target: SpBzz1-D1
# Experiment: as above
# Outline: as §1
row,Binder,SPOT peptide array binding signal intensity
1,B2,≤ 0
